Experimental data reported in PubChem BioAssay (NCI).
Compounds without any hit were thinned out: in the full panel of roughly 83,000, 20% have a hit.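 A percent growth of 40 corresponds to 60% growth inhibition; 0 means no net growth; -100 means all cells died. Active threshold: below 10.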 Unmarked numbers belong to inactive results. Activity calls are given as the source filed them.

tested on: SF-268 CNS; test: NCI-60 one-dose screen, 48 h (100 = growth as untreated, 0 = no growth, -100 = all killed); settings: 10 µM unless noted

SMILES | growth
CC(=O)Nc1nc(C(=O)N2N=C(C)/C(=C/c3cccs3)C2=O)cs1 | 107%
COc1ccc(-c2nnc(COc3ccc(NC(=O)Nc4ccc(Cl)c(C(F)(F)F)c4)cc3F)o2)cc1 | 20.5%
COc1ccc(OC)c(NC(=O)c2cc(S(=O)(=O)N3CCc4ccccc43)ccc2OC)c1 | 95.9%
CC(C)(C)c1cc(-c2nc3ccc(N4CCN(CCO)CC4)cc3[nH]2)cc(C(C)(C)C)c1O | 68.3%
COc1cc2oc(-c3cccc(NC(=O)Nc4ccc5c(c4)OCO5)c3)cc(=O)c2c(OC)c1OC | 75.6%
COc1ccc(NC(=O)/N=c2\oc3c(OC)cccc3cc2-c2cc3ccccc3[nH]2)cc1 | 70%
CCN1C(=S)N(CC)C2Nn3c(s/c(=C4\C(=O)N(C)c5ccccc54)c3=O)=NC21 (centres undefined) | 53.5%
COc1ccc(/C=C2\Oc3cc(OCCN4CCCC4)ccc3C2=O)c(OC)c1 | 95.1%
COc1ccc(C2CC(c3cccs3)=NN2c2ccc(S(=O)(=O)NC(=O)NCc3cccc(OC)c3)cc2)cc1 (centres undefined) | 97.9%
O=C(Nc1cccc(C(F)(F)F)c1)Nc1ccc(OCc2nnc(-c3ccccc3)o2)c(F)c1 | 58.7%
NC(=O)c1c(NC(=O)c2ccc(OCC3CCCO3)cc2)sc2c1CCCC2 (centres undefined) | 109%
CC(C)(C)OC(=O)N1C/C(=C\c2cccs2)C(=O)/C(=C/c2cccs2)C1 | 91.8%
COc1ccc(-c2nnc(COc3ccc(NS(=O)(=O)c4ccc(OC)cc4)cc3F)o2)cc1 | 84.6%
COc1ccc(/C=C2\C(=O)N(C(=O)c3csc(NC(C)=O)n3)N=C2C)cc1 | 99.1%
NC(=O)c1c(NC(=O)c2ccc3c(c2)OCO3)sc2c1CCC(=O)C2 | 21.5%
COc1ccc(OC)c(/C=C2\Oc3cc(OCCN4CCCC4)ccc3C2=O)c1 | 93.7%
CCCCNc1nnc(-c2cc(-c3cc4ccccc4o3)nn2-c2ccccc2)o1 | 93.9%
Nc1c(C(=O)Nc2cccc([N+](=O)[O-])c2)sc2nc3c(cc12)C(O)CCC3 (centres undefined) | 60.5%
O=c1oc2c([nH]c3ccc4ccccc4c32)c2ccccc12 | 115%
CCc1cccc(C)c1NC(=O)c1sc2nc3c(cc2c1N)C(=O)CCC3 | 42.7%

SMILES | growth
C#CCN1C(=O)/C(=c2\sc3n(c2=O)C2C(NN=3)N(CC)C(=O)N2CC)c2ccccc21 (centres undefined) | 50%
OCc1c(-c2ccccc2)nc2sccn12 | 102%
C#CCN1C(=O)/C(=c2\sc3n(c2=O)NC2C(N=3)N(CC)C(=O)N2CC)c2ccccc21 (centres undefined) | 75.5%
CSc1nc(-c2cc3ccccc3o2)cc(-c2ccc(Cl)cc2)c1C#N | 51.7%
O=C1CCCCC=C1C[N+](=O)[O-] | 94.2%
CCCCCCCCCCCCCCCCCCOc1cccc(CCOP(=O)(O)OCC[N+](C)(C)C)c1 | 68%
CC[C@H](C)[C@@H]1NC(=O)[C@H]([C@@H](C)O)NC(=O)C(Cc2ccccc2)NC(=O)[C@@H]2CCCN2C(=O)C(C(C)C)NC(=O)C(Cc2ccccc2)NC(=O)CNC(=O)[C@@H]2CCCN2C1=O (some centres undefined) | 72.8%
COc1cc(C2C3=C(COC3=O)Nc3c2ccc2c3CCCC2)cc2c1OCO2 (centres undefined) | 8.63% (active)
FC(F)(F)c1cccc(-n2nnc3cnc(Nc4ccc(N5CCCCC5)cc4)nc32)c1 | 55.5%
COc1cc(CCn2nnc3c(Nc4ccc(N5CCOCC5)cc4)ncnc32)cc(OC)c1 | 99.7%
Nc1c(C(=O)Nc2cccc(Cl)c2Cl)sc2nc3c(cc12)C(=O)CCC3 | 103%
COC(=O)c1ccc2nc(-c3cc4ccccc4n3C)n(CCCCOc3cc4c(cc3OC)C(=O)N3CCC[C@H]3C=N4)c2c1 | 1.79% (active)
O=Nc1c(-c2c(O)[nH]c3ccc([N+](=O)[O-])cc23)[nH]c2ccc(O)cc12 | 6.5% (active)
Nc1nc(-c2cc3ccccc3o2)cc(=O)c(=O)[nH]1 | 96.5%
COc1cc(-c2n[nH]nc2-c2ccc3c(c2)OCCO3)cc(OC)c1OC | 15.9%
Nc1nc(Cl)c2c(ncn2Cc2ccc(CCl)cc2)n1 | 91.1%
Cc1cc(Nc2nc(-c3ccncc3)nc3ccccc23)n[nH]1 | 70.1%
O=C(Nc1cc(C(F)(F)F)cc(C(F)(F)F)c1)Nc1ccc(OCc2nnc(-c3ccc(Cl)cc3)o2)c(F)c1 | 25.6%
CCN1C(=O)N(CC)C2Nn3c(s/c(=C\c4cccc(F)c4)c3=O)=NC21 (centres undefined) | 76.1%
